Values joined by “and” are separate entries in the source; they are usually repeats but may differ in a detail not shown here. Identical values can stand only once. Records with an inconclusive call do not appear. Active and inactive are the calls of the source. Unless noted, the call rests on the fitted dose curve; in most records, active means well fitted curve in the direction sought with a large enough effect in the repeat runs; inconclusive means weak or mixed curves; inactive means flat fitted curve, though single readings scatter.
How the values were obtained:
[1] = qHTS assay to test for compound auto fluorescence at 535 nm (green) in HEK293 cells (AID 720680); further: potency means the concentration at half of the fitted maximal effect
[2] = qHTS assay to test for compound auto fluorescence at 460 nm (blue) in HEK293 cell free culture (AID 720681)
In short: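 Compounds were added to cell-free DMEM with 10% FBS and fluorescence read directly. The blue channel used 405 nm excitation and 460 nm emission, with triamterene as the reference fluorophore.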

[3] = qHTS assay to test for compound auto fluorescence at 535 nm (green) in HEK293 cell free culture (AID 720682)
In short: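 Measurement is a direct plate read of green fluorescence (485 nm in, 535 nm out) after compound addition to serum-supplemented DMEM lacking cells, with fluorescein used to express intensities.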

[4] = qHTS assay to test for compound auto fluorescence at 590 nm (red) in HEK293 cell free culture (AID 720683); further: potency means the concentration at half of the fitted maximal effect
In short: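 Cell-free wells of DMEM with 10% FBS received compound, and intrinsic fluorescence was read at excitation/emission 540/590 nm. Values expressed as equivalence to Rose Bengal sodium.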

[5] = qHTS assay to test for compound auto fluorescence at 460 nm (blue) in HepG2 cell free culture (AID 720685)
In short: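 Cell-free plates of MEM plus 10% FBS received 23 nL compound or DMSO vehicle; blue-channel (405/460 nm) intensity scored against triamterene as reference fluorophore.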

[6] = qHTS assay to test for compound auto fluorescence at 535 nm (green) in HepG2 cell free culture (AID 720686); further: potency means the concentration at half of the fitted maximal effect
[7] = qHTS assay to test for compound auto fluorescence at 460 nm (blue) in HepG2 cells (AID 720687)
In short: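 HepG2 cells in MEM with 10% FBS, attached overnight at 37 C, were exposed to compound or DMSO for 1 hr at 37 C, 5% CO2. Blue fluorescence was read at 405/460 nm, with triamterene as reference fluorophore.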

[8] = biological target: Glucocorticoid receptor (Homo sapiens) (UniProt P04150); assay: qHTS assay to identify small molecule agonists of the glucocorticoid receptor (GR) signaling pathway (AID 720691; active means well fitted activation curve with a large enough effect in the signal ratio in the repeat runs, not every such curve was filed as active; the % refers to the signal ratio; further: potency means the concentration at half of the fitted maximal effect)
In short: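 A HeLa cervical cancer line expressing GR and a glucocorticoid response element-driven beta-lactamase gene is treated with compounds for 18 h; LiveBLAzer B/G FRET substrate is then applied and fluorescence read.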

[9] = qHTS assay to test for compound auto fluorescence at 590 nm (red) in HepG2 cell free culture (AID 720684); further: potency means the concentration at half of the fitted maximal effect
In short: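 Rose Bengal sodium served as the reference for red signal. Test compounds were dispensed into serum-containing MEM (10% FBS) without cells, and plates were read at 540/590 nm.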

[10] = biological target: Glucocorticoid receptor (Homo sapiens) (UniProt P04150); assay: qHTS assay to identify small molecule antagonists of the glucocorticoid receptor (GR) signaling pathway (AID 720692; active means well fitted inhibition curve with a large enough effect in the signal ratio in the repeat runs, not every such curve was filed as active; the % refers to the signal ratio; further: potency means the concentration at half of the fitted maximal effect)
In short: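 GRE-bla HeLa line, dex-stimulated (5 nM final). Compound exposure 18 h, 37 C. Beta-lactamase FRET read after 2 h RT substrate.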

Measured: Potency
On the % scale 0 is the no-effect control and ±100 the full control effect; tags describe the fitted curve by direction and shape or compound fluorescence and quenching.

Chain of Glucocorticoid receptor (Homo sapiens) (P04150 whole entry, looked up): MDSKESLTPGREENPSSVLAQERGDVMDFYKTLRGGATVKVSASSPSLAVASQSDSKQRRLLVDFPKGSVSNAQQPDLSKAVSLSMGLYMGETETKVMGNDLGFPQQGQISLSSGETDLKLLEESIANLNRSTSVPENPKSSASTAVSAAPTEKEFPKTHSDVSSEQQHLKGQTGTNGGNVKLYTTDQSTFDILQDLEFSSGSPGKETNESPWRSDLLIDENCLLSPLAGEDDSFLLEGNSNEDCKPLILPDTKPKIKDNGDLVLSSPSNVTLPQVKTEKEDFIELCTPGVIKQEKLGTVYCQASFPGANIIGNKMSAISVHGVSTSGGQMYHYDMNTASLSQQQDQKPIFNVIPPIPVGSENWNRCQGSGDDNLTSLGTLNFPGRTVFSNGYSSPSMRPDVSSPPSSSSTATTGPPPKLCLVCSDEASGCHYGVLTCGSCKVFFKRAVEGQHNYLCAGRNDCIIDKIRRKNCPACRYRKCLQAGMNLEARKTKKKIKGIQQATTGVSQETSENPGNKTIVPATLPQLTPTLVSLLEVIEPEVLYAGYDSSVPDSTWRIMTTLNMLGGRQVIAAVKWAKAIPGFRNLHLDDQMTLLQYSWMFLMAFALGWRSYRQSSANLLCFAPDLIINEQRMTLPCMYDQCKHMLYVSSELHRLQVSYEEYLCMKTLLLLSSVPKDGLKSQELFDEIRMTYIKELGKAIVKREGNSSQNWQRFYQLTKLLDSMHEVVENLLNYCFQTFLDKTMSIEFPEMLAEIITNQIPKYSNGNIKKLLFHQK

O=C(CCCN1CCC(O)(c2ccc(Cl)cc2)CC1)c1ccc(F)cc1
inactive: [1] | [2] | [3] | [4] | [5] | [6] | [7] | [8]

NCCN
inactive: [1] | [2] | [4] | [9] | [5] | [6] | [7]

OC[C@H]1O[C@@H]2O[C@H]3[C@H](O)[C@@H](O)[C@@H](O[C@H]4[C@H](O)[C@@H](O)[C@@H](O[C@H]5[C@H](O)[C@@H](O)[C@@H](O[C@H]6[C@H](O)[C@@H](O)[C@@H](O[C@H]7[C@H](O)[C@@H](O)[C@@H](O[C@H]1[C@H](O)[C@H]2O)O[C@@H]7CO)O[C@@H]6CO)O[C@@H]5CO)O[C@@H]4CO)O[C@@H]3CO
inactive: [1] | [2] | [3] | [4] | [5] | [6] | [7] | [8]

Nc1cc(Cl)c(N)c(Cl)c1
inactive: [1] | [2] | [4] | [9] | [5] | [6] | [8] | [10]

C=CCNCC=C
inactive: [1] | [2] | [4] | [9] | [5] | [6] | [8] | [10]

c1ccc2c(c1)[nH]c1ccccc12
inactive: [1] | [2] | [3] | [4] | [5] | [6] | [7] | [8] | [10]

Cc1ccc(/C(=C\CN2CCCC2)c2ccccn2)cc1
inactive: [1] | [2] | [4] | [9] | [5] | [6]

CC(C)(Oc1ccc(Cl)cc1)C(=O)O
inactive: [1] | [2] | [3] | [4] | [5] | [6] | [8] | [10]

CCOC(=O)C(C)Oc1ccc(Oc2cnc3cc(Cl)ccc3n2)cc1 (stereo not drawn)
inactive: [1] | [2] | [3] | [4] | [5] | [6] | [7] | [8]

CCCCCC1C(=O)CCC1CC(=O)OC (stereo not drawn)
inactive: [1] | [2] | [4] | [5] | [6] | [7]

Cc1ccc([N+](=O)[O-])c(C)c1
inactive: [1] | [2] | [4] | [9] | [5] | [6] | [7] | [8]

Nc1cc([N+](=O)[O-])ccc1C(=O)O
inactive: [1] | [2] | [4] | [9] | [5] | [6]

OCCNCCO
inactive: [1] | [2] | [3] | [4] | [5] | [6] | [7] | [8]

C=CC(C)(O)CCC=C(C)C (stereo not drawn)
inactive: [1] | [2] | [3] | [4] | [5] | [6] | [7] | [8] | [10]

Cc1ccc(N)c([N+](=O)[O-])c1
inactive: [1] | [2] | [4] | [9] | [5] | [6] | [7] | [8] | [10]

C=C[C@H]1CN2CC[C@H]1C[C@@H]2[C@@H](O)c1ccnc2ccc(OC)cc12
inactive: [1] | [2] | [4] | [9] | [5] | [6] | [7]

CN(C)CCCN1c2ccccc2Sc2ccc(Cl)cc21
inactive: [1] | [2] | [4] | [9] | [5] | [6] | [7]

COc1ccc(C(=O)c2ccccc2O)c(O)c1
inactive: [1] | [2] | [3] | [4] | [5] | [6] | [7] | [8]

CC1(C)O[C@@H]2C[C@H]3[C@@H]4C[C@H](F)C5=CC(=O)C=C[C@]5(C)[C@@]4(F)[C@@H](O)C[C@]3(C)[C@]2(C(=O)CO)O1
active: [8] 3.8 nM and 1.2 nM
inactive: [1] | [2] | [3] | [4] | [5] | [6] | [7]

Nc1ccc(N)c(Cl)c1
inactive: [1] | [2] | [4] | [9] | [5] | [6] | [8]

O=C1OC2(c3ccccc31)c1cc(I)c(O)c(I)c1Oc1c2cc(I)c(O)c1I
active: [1] 10 µM [fluorescent] and 14.1 µM [fluorescent] and 17.8 µM [fluorescent] | [4] 11.2 µM [fluorescent] and 17.8 µM [fluorescent] | [9] 11.2 µM [fluorescent] and 17.8 µM [fluorescent] and 15.8 µM [fluorescent] | [6] 11.2 µM [fluorescent] [middle of 4 runs]
inactive: [2] | [5]

C1CN(SSN2CCOCC2)CCO1
inactive: [1] | [2] | [4] | [9] | [5] | [6] | [7] | [8]

CC(C)[C@@H]1CC[C@@H](C)CC1=O
inactive: [1] | [3] | [4] | [9] | [5] | [6]

CCCCCCC(C)O (stereo not drawn)
inactive: [1] | [2] | [4] | [5] | [6] | [8]

C[C@]12C=CC(=O)C=C1CC[C@H]1[C@@H]3C[C@@H](O)[C@](O)(C(=O)CO)[C@@]3(C)C[C@H](O)[C@@]12F
active: [8] 301 nM and 61.6 nM
inactive: [1] | [2] | [4] | [9] | [5] | [6] | [7]

O=C(O)COCCN1CCN(C(c2ccccc2)c2ccc(Cl)cc2)CC1 (stereo not drawn)
inactive: [1] | [3] | [4] | [9] | [5] | [6]

FC(F)(F)C(Cl)Br (stereo not drawn)
inactive: [1] | [3] | [4] | [9] | [5] | [6] | [8]

O=C1CCc2ccccc2O1
inactive: [1] | [4] | [5] | [6] | [7] | [8] | [10]

O=C(O)c1ccc(O)cc1
inactive: [1] | [4] | [9] | [5] | [6] | [7] | [8] | [10]

O=Cc1ccccc1C=O
inactive: [1] | [3] | [4] | [9] | [5] | [6] | [7]

CCCCCCCCCCCCO
inactive: [1] | [4] | [5] | [6] | [7]

Cc1ccc(C(C)(C)C)cc1
inactive: [1] | [3] | [4] | [9] | [5] | [6] | [7]

O=C(O)CCCCCCCCCCCC(=O)O
inactive: [1] | [3] | [4] | [9] | [5] | [6]

C=CN1CCCC1=O
inactive: [1] | [3] | [4] | [9] | [5] | [6] | [7]

Cc1ccc(C)c(O)c1
inactive: [1] | [3] | [4] | [5] | [6] | [7] | [8] | [10]

CC/C=C\C/C=C\C/C=C\CCCCCCCC(=O)O
inactive: [1] | [4] | [5] | [6] | [7]

CCC/C=C/C=O
inactive: [1] | [3] | [4] | [9] | [5] | [6] | [7] | [8]

CC(C)=CCO
inactive: [1] | [4] | [9] | [5] | [6] | [7]

O=[Se](O)O
inactive: [1] | [4] | [9] | [5] | [6] | [7]

CCCN1C=CN(C)C1
inactive: [1] | [4] | [9] | [5] | [6]

C/C=C/C(=O)N(CC)c1ccccc1C
inactive: [1] | [3] | [4] | [5] | [6] | [8] | [10]

Cc1ccc2c(c1)C(=O)OC2=O
inactive: [1] | [4] | [9] | [5] | [6] | [8]

O=C(O)CCCC(=O)O
inactive: [1] | [3] | [4] | [9] | [5] | [6] | [7] | [8]

CCCCCCCCCCC(CO)CCCCCCCC (stereo not drawn)
inactive: [1] | [3] | [4] | [9] | [5] | [6] | [8] | [10]

C1COCCN1
inactive: [1] | [4] | [9] | [5] | [6] | [7]

CCCCCCCCCCCCCO
inactive: [1] | [4] | [9] | [5] | [6] | [7] | [8] | [10]

CC1(C)C(C=C(Cl)Cl)C1C(=O)OCc1cccc(Oc2ccccc2)c1 (stereo not drawn)
inactive: [1] | [4] | [9] | [5] | [6] | [7] | [8] | [10]

CCC(Cc1c(I)cc(I)c(N)c1I)C(=O)O (stereo not drawn)
inactive: [1] | [4] | [5] | [6] | [8]

CC(=O)Oc1ccc(C(c2ccc(OC(C)=O)cc2)c2ccccn2)cc1
inactive: [1] | [3] | [4] | [9] | [5] | [6] | [7]

c1ccc2ncccc2c1
inactive: [1] | [3] | [4] | [9] | [5] | [6] | [8]

C=C[Si](OCCOC)(OCCOC)OCCOC
inactive: [1] | [4] | [5] | [6] | [7] | [8]

CC[C@]12CCCN3CCc4c(n(c5ccccc45)[C@@](O)(C(=O)OC)C1)[C@@H]32
inactive: [1] | [3] | [4] | [9] | [5] | [6] | [7] | [8]

CC(C)(C)c1cccc(C(C)(C)C)c1O
inactive: [1] | [3] | [4] | [5] | [6] | [8]

NCCS(=O)(=O)O
inactive: [1] | [4] | [5] | [6] | [7] | [8] | [10]

Oc1ccc(C(c2ccc(O)cc2)C(Cl)(Cl)Cl)cc1
inactive: [1] | [3] | [4] | [9] | [5] | [6] | [7]

Nc1ccc(O)c(N)c1
inactive: [1] | [4] | [9] | [5] | [6] | [8]

Cc1ccc(S(=O)(=O)NCl)cc1
inactive: [1] | [3] | [4] | [9] | [5] | [6] | [7] | [8]

CC1=CC(C)(C)Nc2ccccc21
inactive: [1] | [3] | [4] | [5] | [6] | [7]

C[C@]12CC[C@@H]3c4ccc(O)cc4CC[C@H]3[C@@H]1CC[C@@H]2O
active: [10] 4.25 µM and 2.18 µM
inactive: [1] | [4] | [5] | [6] | [7]

Nc1ccc2c(O)cc(S(=O)(=O)O)cc2c1
inactive: [1] | [3] | [4] | [9] | [6] | [8]

COc1ccc(-c2coc3cc(O)cc(O)c3c2=O)cc1
inactive: [1] | [4] | [9] | [5] | [6] | [7] | [8]

Source: PubChem BioAssay (Tox21)
